# Experimental data from the supplement of paper PMC6555819.
# Tests used:
# Assay in all cases: PBM binding z-score (relative to random genomic background probes); higher = stronger binding; sequences stand for … in GC…GCGATTGACAGCGTAGAATGAAGG
# [1] = tested on: FXR:RXRa (NR concentration 270 nM, RXRa partner concentration 90 nM)
# In short: (§1)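 Binding buffer was PBS pH 7.4 with 2% milk, 0.02% Triton X-100, 1 mM DTT, 0.2 mg/mL BSA and 0.4 mg/ml salmon testes DNA. In it, ligand-free nuclear receptor dimers were incubated 1 h on custom Agilent 4×180K protein-binding microarrays carrying double-stranded probes. Antibodies against each partner (one per run) detected binding, and z-scores were calculated against random background probes after regression normalization of scanned fluorescence.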
# [2] = tested on: LXRa:RXRa (NR concentration 270 nM, RXRa partner concentration 90 nM)
# In short: as §1
# [3] = tested on: LXRa homodimer (NR concentration 270 nM)
# In short: as §1
# [4] = tested on: LXRb:RXRa (NR concentration 270 nM, RXRa partner concentration 90 nM)
# In short: as §1
# [5] = tested on: LXRb homodimer (NR concentration 270 nM)
# In short: as §1
# [6] = tested on: PPARa:RXRa (NR concentration 270 nM, RXRa partner concentration 90 nM)
# In short: as §1
# [7] = tested on: PPARg:RXRa (NR concentration 180 nM, RXRa partner concentration 90 nM)
# In short: as §1
# [8] = tested on: PPARg:RXRa 270nM:90nM, anti-RXR (NR concentration 270 nM, RXRa partner concentration 90 nM)
# In short: as §1
# [9] = tested on: PPARg:RXRa 30nM:10nM, anti-RXR (NR concentration 30 nM, RXRa partner concentration 10 nM)
# In short: as §1
# [10] = tested on: PPARg:RXRa 90nM:30nM, anti-RXR (NR concentration 90 nM, RXRa partner concentration 30 nM)
# In short: as §1
# [11] = tested on: PPARg:RXRa DBDmut IVT, anti-RXR (DBD mutation: RXRa K156A/R161A, NR concentration 270 nM, RXRa partner concentration 90 nM)
# In short: as §1
# [12] = tested on: PPARg:RXRa IVT, anti-PPARg (NR concentration 270 nM, RXRa partner concentration 90 nM)
# In short: as §1
# [13] = tested on: PPARg DBDmut:RXRa IVT, anti-PPARg (DBD mutation: PPARg1 K132A/R137A, NR concentration 270 nM, RXRa partner concentration 90 nM)
# In short: as §1
# [14] = tested on: PPARg DBDmut IVT, anti-PPARg (DBD mutation: PPARg1 K132A/R137A, NR concentration 270 nM)
# In short: as §1
# [15] = tested on: PPARg homodimer (NR concentration 180 nM)
# In short: as §1
# [16] = tested on: PXR:RXRa (NR concentration 270 nM, RXRa partner concentration 90 nM)
# In short: as §1
# [17] = tested on: PXR homodimer (NR concentration 270 nM)
# In short: as §1
# [18] = tested on: RARa:RXR (NR concentration 270 nM, RXRa partner concentration 90 nM)
# In short: as §1
# [19] = tested on: RARa homodimer (NR concentration 270 nM)
# In short: as §1
# [20] = tested on: RARb:RXRa (NR concentration 270 nM, RXRa partner concentration 90 nM)
# In short: as §1
Sequence,PBM binding z-score [1],PBM binding z-score [2],PBM binding z-score [3],PBM binding z-score [4],PBM binding z-score [5],PBM binding z-score [6],PBM binding z-score [7],PBM binding z-score [8],PBM binding z-score [9],PBM binding z-score [10],PBM binding z-score [11],PBM binding z-score [12],PBM binding z-score [13],PBM binding z-score [14],PBM binding z-score [15],PBM binding z-score [16],PBM binding z-score [17],PBM binding z-score [18],PBM binding z-score [19],PBM binding z-score [20]
CCTAGGTGGTCAAGGTCACACACGCTATAGGTAC,4.58,3.67,1.51,3.57,0.536,4.35,3.72,3.83,1.19,2.85,1.34,3.54,0.368,0.561,4.82,4.24,1.58,4.44,1.3,4.22
ATATGTAGGTTACATCCGGGTCATGCAGGCTATG,2.18,3.82,0.802,2.38,0.427,4.45,6.06,5.18,2.64,4.3,7.41,7.25,2.04,1.91,1.38,3.26,0.751,3.55,0.629,2.36
TCTGCTAGGTCAGTCGGTCAGCTAACGAGCTGCC,1.18,0.763,-0.313,0.432,0.0608,1.92,1.25,2.34,1.11,1.44,3.05,3.83,-0.327,-0.109,0.456,-0.00116,-1.21,0.436,-1.08,3.6
CGTCCAAGGTCAAGGTCAGGGAAAGAGACTCGAA,7.19,5.97,1.22,4.87,0.963,6.11,6.41,7.28,3.93,5.91,4.11,5.09,0.821,-0.224,4.18,5.28,1.82,5.45,2.88,5.72
GCTGCTAGGTCAACTGATGGTCAGATAAAGCTCG,4.47,3.11,0.48,2.43,0.348,3.87,3.29,3.18,0.958,2.4,4.95,4.14,-0.121,0.186,2.79,1.8,-0.238,3.42,-0.022,4.22
CAAACTAGGACAAGAGGTCAAAGTCCGCTTCCCG,4.96,5.72,5.89,4.83,1.83,5.48,5.75,6.56,4.76,6.29,5.17,5.25,1.06,0.504,3.1,5.45,2.97,5.92,0.963,4
TTACCACGGTGAAAGGTCGTTGATGCACGCCTTG,1.82,1.94,0.347,1.79,-0.318,4.03,6.35,6.53,5.02,6.87,0.591,3.21,0.23,0.773,1.78,2.43,0.446,2.56,0.421,1.94
TCATCTAGGTAAACAGGTGAAAGTCCGTAAGTTA,1.02,0.956,0.17,1.04,0.174,2.4,3.14,3.94,3.92,3.86,4.8,5.11,1.31,1.14,0.609,0.409,0.487,0.888,0.849,0.534
TGAATGAGGTTAAAGATCAGGGACCGTGGCGTCG,2.75,2.5,-0.345,1.45,0.253,4.71,5.75,6.16,5.21,6.9,1.93,3.65,0.741,0.491,1.52,1.94,-0.23,2.91,0.149,1.96
TTACCAAGGTGAAGGGCGTTGATCCCTCTGTAGA,0.622,0.629,-0.192,0.495,-0.575,1.47,0.846,2.19,0.835,1.69,1.73,2.43,-0.0766,-0.0935,0.279,0.365,-0.351,0.762,-0.0384,1.64
CTCGAAAGGTAGTGCTCAGGTGAGTATACCAAAC,-0.118,-0.487,-0.334,-0.319,-0.503,-0.373,-0.362,-0.344,-0.375,-0.618,-0.0569,-0.0512,-0.21,-0.517,-0.0331,-0.295,-0.0771,0.238,0.44,-0.123
TCTTGTAGATCAGTAGAGGTTAAGAAAGTGCGCT,0.847,3.26,0.497,1.64,-0.181,1.44,-0.271,1.56,2.48,2.12,1.74,0.609,1.08,0.665,0.247,2.93,-0.0152,1.63,0.74,0.882
CGTCCAAGGTCATAGGAGGCCAGTGAAGACAGAT,7.24,5.75,1.07,4.34,0.536,5.51,4.37,5.03,1.54,3.73,2.81,3.75,0.813,0.508,2.54,5.33,1.53,4.52,0.617,5
ACGAGCAGGCCAAGTTTGGGTCACTCAAACAAAG,0.0598,-0.0138,-0.363,0.536,-0.887,1.33,-0.00564,0.0624,-0.543,-0.429,-0.114,0.246,-0.842,-0.922,0.235,0.69,-0.152,1.46,-0.613,1.54
